Experiment [1] can be described thus: BSK_3C_SRB: Viability Assessment in the BioMAP Diversity Plus: 3C Assay (AID 2283023).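 Note: cells read 24 h after compound dosing; fitted both ways against DMSO so a hit may be signal rise or drop.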 The settings on record: primary human endothelial cells (HUVEC). The method in brief: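 Overt cytotoxicity is gauged in parallel confluent HUVEC cultures by SRB total-protein staining at the time of biomarker measurement, 24 h after dosing. Gain or loss of signal is fitted versus DMSO.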

Read-out in experiment [2]: Matrix Metallopeptidase 1 (MMP1), MMP1 (gene 4312)
As to the kind of experiment: BSK_BE3C_MMP1: BioMAP Diversity Plus: BE3C Assay for Matrix Metallopeptidase 1 (MMP1) Biomarker Activity (AID 2283024). The settings on record: primary human bronchial epithelial cells; actives raise or lower the signal. Summed up: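 In this multiplexed primary-cell system, human bronchial epithelium received chemicals for 24 h before an ELISA for MMP1. Values reflect bidirectional fits normalised to the DMSO baseline.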

Experiment [3] is described as follows: BSK_3C_Vis: BioMAP Diversity Plus: 3C Assay for Morphology Visualization (AID 2283025).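 For AC50: light microscopy image of cell morphology used as background control.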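 Note: fitted both ways so gain or loss versus DMSO counts.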 The settings on record: primary human endothelial cells (HUVEC). Summed up: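 Light-microscopy morphology readout, 24 h exposure, human primary umbilical vein endothelium; analysed relative to DMSO with bidirectional fitting.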
Read-out in experiment [4]: Pselectin, SELP (gene 6403)
As to the kind of experiment: BSK_4H_Pselectin: BioMAP Diversity Plus: 4H Assay for Pselectin Biomarker Activity (AID 2283026). To be noted: primary human endothelial cells (HUVEC); actives raise or lower the signal. Summed up: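 Bidirectional fits against DMSO gave the endpoint. Cells: primary human umbilical vein endothelium, chemical-treated for 24 h before ELISA detection of P-selectin.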

A short description of experiment [5]: BSK_4H_SRB: Viability Assessment in the BioMAP Diversity Plus: 4H Assay (AID 2283027).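 For AC50: curves fitted both ways versus DMSO so AC50 may be loss or gain.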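 Note: cells exposed to compound for 24 h before staining.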 The settings on record: primary human endothelial cells (HUVEC). Summed up: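 HUVEC, 24 h post-dose; 10% TCA fix, 0.1% SRB stain, A560 nm. Total protein = overt cytotoxicity, parallel to biomarker read. Bidirectional fit vs DMSO baseline.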
Experiment [6] is described as follows: BSK_BE3C_SRB: Viability Assessment in the BioMAP Diversity Plus: BE3C Assay (AID 2283028).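 For AC50: fitted both ways so AC50 may mark signal gain or loss versus DMSO.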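 Note: measured 24 h after chemical dosing.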 To be noted: primary human bronchial epithelial cells. Summed up: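 SRB total-protein staining (0.1%, after TCA fixation) of chemically dosed human bronchial epithelial primary cells at 24 h; DMSO serves as the negative control for bidirectional curve fitting.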
Read-out in experiment [7]: Thrombomodulin, THBD (gene 7056)
As to the kind of experiment: BSK_3C_Thrombomodulin: BioMAP Diversity Plus: 3C Assay for Thrombomodulin Biomarker Activity (AID 2283029). The settings on record: primary human endothelial cells (HUVEC); actives raise or lower the signal. Summed up: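 In a multiplexed primary-cell system, human umbilical vein endothelium received chemical and was assayed 24 h later for thrombomodulin by ELISA. Parallel cultures were SRB-stained (0.1% SRB after 10% TCA fixation, read at 560 nm) to flag cytotoxicity.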

Read-out in experiment [8]: Vascular endothelial growth factor receptor 2 (Homo sapiens) (UniProt P35968)
Put plainly: BSK_4H_VEGFRII: BioMAP Diversity Plus: 4H Assay for Vascular endothelial growth factor receptor 2 (VEGFR2) Biomarker Activity (AID 2283031). The settings on record: primary human endothelial cells (HUVEC); actives raise or lower the signal. Summed up:
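In this multiplexed HUVEC system, biomarker ELISA was performed after 24 h chemical exposure. Parallel SRB staining (TCA fixation, 560 nm) tracked cytotoxicity; DMSO served as baseline.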

Read-out in experiment [9]: Human Leukocyte Antigen - DR isotype (HLADR), HLA-DRA (gene 3122)
As to the kind of experiment: BSK_BE3C_HLADR: BioMAP Diversity Plus: BE3C Assay for Human Leukocyte Antigen - DR isotype (HLADR) Biomarker Activity (AID 2283032). To be noted: primary human bronchial epithelial cells; actives raise or lower the signal. Summed up: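 BioMAP BE3C format: human bronchial epithelium, 24 h compound treatment, ELISA detection of HLA-DR, with bidirectional analysis relative to DMSO.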

Read-out in experiment [10]: Urokinase-type plasminogen activator receptor (uPAR), PLAUR (gene 5329)
As to the kind of experiment: BSK_4H_uPAR: BioMAP Diversity Plus: 4H Assay for Urokinase-type plasminogen activator receptor (uPAR) Biomarker Activity (AID 2283030). The settings on record: primary human endothelial cells (HUVEC); actives raise or lower the signal. Summed up:
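Endpoint derived via bidirectional curve fitting against DMSO baseline; readout was ELISA detection of uPAR on umbilical vein endothelial cells at 24 h post-treatment, with SRB-stained parallel cultures assessing cytotoxicity.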

The source made the active and inactive calls. Rule for the calls: active = hit-call score of the fitted dose curve at least 0.9, where 1 is the maximum; inactive = score below 0.9.

For the compound `COc1ccc(-n2nc(C(F)F)cc2-c2ccc(S(C)=O)cc2)cc1` (stereo unspecified), the outcome in experiment [1], in experiment [2], in experiment [3], in experiment [4], in experiment [5] and in experiment [6] was inactive. The result in experiment [7], in experiment [8] and in experiment [9] was inactive.

As for `COC(=O)CC(=O)OC`, the outcome in experiment [1], in experiment [2], in experiment [3], in [4], in experiment [5] and in experiment [6] was inactive. In addition, the outcome in [7], in experiment [10] and in experiment [9] was inactive.

By AC50 is commonly meant the concentration at which the activity in the assay is half-maximal. For the compound `O=C(OC[C@H]1O[C@@H](OC(=O)c2cc(O)c(O)c(OC(=O)c3cc(O)c(O)c(O)c3)c2)[C@H](OC(=O)c2cc(O)c(O)c(OC(=O)c3cc(O)c(O)c(O)c3)c2)[C@@H](OC(=O)c2cc(O)c(O)c(OC(=O)c3cc(O)c(O)c(O)c3)c2)[C@@H]1OC(=O)c1cc(O)c(O)c(OC(=O)c2cc(O)c(O)c(O)c2)c1)c1cc(O)c(O)c(OC(=O)c2cc(O)c(O)c(O)c2)c1`, the AC50 in experiment [1] is 9.7 µM (active); in [2], 10.8 µM (active); in experiment [4], 6.1 µM (active); in [9], 8.27 µM (active). The outcome in experiment [3], in [5], in experiment [6], in experiment [7] and in experiment [8] was inactive.

Turning to `C1=CCCC=CCCC=CCC1`, the result in experiment [1], in experiment [2], in experiment [3], in [4], in experiment [5] and in experiment [6] was inactive. Also, the outcome in experiment [7], in experiment [10] and in [9] was inactive.

In the case of `CCCCCCCCO`, the result in experiment [1], in experiment [2], in [3], in experiment [4], in experiment [5] and in experiment [6] was inactive. The result in [7], in experiment [10] and in experiment [9] was inactive.

As to `Cc1ccc(S(=O)(=O)O)cc1C`, the outcome in experiment [1], in experiment [2], in [3], in experiment [4], in [5] and in experiment [6] was inactive. In addition, the result in experiment [7], in [10] and in [9] was inactive.

Turning to `CC(C)CC(C)(O)C#CC(C)(O)CC(C)C` (stereo unspecified), the result in [1], in [2], in experiment [3], in [4], in experiment [5] and in [6] was inactive. Further, the outcome in [7], in experiment [10] and in experiment [9] was inactive.

For `C=CCCCCCCCCC(=O)O`, the outcome in experiment [1], in experiment [2], in [3], in experiment [4], in [5] and in experiment [6] was inactive. Moreover, the result in [7], in [10] and in experiment [9] was inactive.

On to `CCCCCCc1ccc(O)cc1O`, for which the AC50 in experiment [1] is 34.9 µM (active); in experiment [3], 39.8 µM (active); in experiment [4], 32.3 µM (active); in experiment [5], 32.5 µM (active); in [6], 35.5 µM (active); in [10], 36.6 µM (active). For the same compound, the AC50 in [9] was 29.5 µM (active). In addition, the result in [2] and in [7] was inactive.

With `CCCCCCCCCCCCc1ccccc1`, the result in [1], in [2], in [3], in experiment [5], in experiment [6] and in experiment [7] was inactive. For the same compound, the outcome in [10] and in experiment [9] was inactive. Further, in experiment [4], the concentration at half-maximal activity (AC50) is 31.5 µM (active).

Consider `CCOCCOCCOCCO`, for which the outcome in experiment [1], in [2], in experiment [3], in experiment [4], in experiment [5] and in [6] was inactive. The outcome in [7], in [10] and in [9] was inactive.

For the compound `O=C(NS(=O)(=O)/C=C/c1ccccc1)c1ccc(F)cc1Cl`, the outcome in experiment [1], in [2], in experiment [3], in experiment [4], in experiment [5] and in [6] was inactive. The result in experiment [7] and in experiment [8] was inactive. Besides, the AC50 in experiment [9] was 6.15 µM (active).

For `CC(C)c1cccc(C(C)C)c1N1C(=O)c2ccc(O)cc2C1=O`, the AC50 was 17.3 µM (active) in [1]; 5.57 µM (active) in [3]; 8.54 µM (active) in experiment [4]; 12.8 µM (active) in experiment [5]; 14.6 µM (active) in experiment [10]; 14 µM (active) in experiment [9]. The result in experiment [2], in [6] and in experiment [7] was inactive.

For the compound `CN(C)c1ccc(Cc2ccc(N(C)C)cc2)cc1`, the result in experiment [1], in [3], in experiment [5], in [6], in experiment [7] and in experiment [8] was inactive. In addition, the values for the AC50 in [2], in experiment [4] and in experiment [9] were 12.6 µM (active), 32.8 µM (active) and 36.3 µM (active), respectively.

On to `CC(=O)OCCC(C)C`, for which the outcome in experiment [1], in [2], in experiment [3], in [4], in experiment [5] and in experiment [6] was inactive. Besides, the outcome in [7], in experiment [8] and in [9] was inactive.

Take `Cc1ccc(N)cc1O`: the result in [1], in experiment [2], in experiment [3], in [4], in experiment [5] and in experiment [6] was inactive. For the same compound, the result in experiment [7], in [8] and in experiment [9] was inactive.

For the compound `COc1ccc(/C=C/S(=O)(=O)NC(=O)c2ccc(C)cc2Cl)cc1`, the outcome in experiment [1], in experiment [2], in experiment [3], in experiment [4], in experiment [5] and in experiment [6] was inactive. The outcome in [7], in experiment [10] and in experiment [9] was inactive.

`NC(=O)NO`: the result in experiment [1], in [2], in experiment [3], in [4], in experiment [5] and in experiment [6] was inactive. For the same compound, the result in experiment [7] and in [9] was inactive.

Consider `O=C(O)c1cc(N=Nc2ccc(S(=O)(=O)Nc3ccccn3)cc2)ccc1O`, for which the outcome in experiment [1], in experiment [2], in experiment [3], in experiment [4], in experiment [5] and in experiment [6] was inactive. The outcome in experiment [7] and in experiment [9] was inactive.

With `CCn1nc(Cc2ccccc2)cc1C1CCN(C[C@H]2C[C@H](N(C)[C@@H](C(=O)O)C(C)C)C[C@@H]2c2cccc(F)c2)CC1`, the outcome in experiment [1], in [2], in [3], in [4], in experiment [5] and in [6] was inactive. The outcome in experiment [7] and in experiment [9] was inactive.

Take `CC(=O)OC[C@H]1O[C@@](COC(C)=O)(O[C@H]2O[C@H](COC(C)=O)[C@@H](OC(C)=O)[C@H](OC(C)=O)[C@H]2OC(C)=O)[C@@H](OC(C)=O)[C@@H]1OC(C)=O`: the result in experiment [1], in experiment [2], in experiment [3], in experiment [4], in experiment [5] and in experiment [6] was inactive. For the same compound, the outcome in [7] and in [9] was inactive.

In the case of `CC[C@H]1CC[C@H](NCc2cc3c(cc2OC)[C@H]2C[C@H]2C(=O)N3C)[C@H](c2ccccc2)N1`, the result in experiment [1], in experiment [2], in experiment [3], in experiment [4], in [5] and in experiment [6] was inactive. The result in experiment [7] and in [9] was inactive.

`CCOCCO`: the result in [1], in experiment [2], in experiment [3], in [4], in [5] and in experiment [6] was inactive. For the same compound, the result in experiment [7] and in experiment [9] was inactive.

For the origin of these results see PubChem BioAssay (EPA / NIEHS).
